# In all, about 190,000 compounds went through this assay and about 1,700 (0.89%) were called active. What follows is part of a selection rich in actives, with near analogues and random picks from the rest. Values without a mark were called inactive.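 How the source made its calls: active means inhibition above the mean inhibition across all screened compounds plus 3 SD (cut at about 44% in these data); inactive means the rest.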
# Experiment: blockers of STAT3 transcriptional signaling – U3A cells, luciferase, luminescence, MLSCN library, primary screen (AID 862);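 further: 0% = DMSO only wells and 100% = 100 µM nifuroxazide control wells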
# Settings: IL-6 STAT3-luciferase reporter, at 5.5 µM, stronger effect = higher value, host cell line lacks STAT1
row,Structure (SMILES),inhibition
1,CCOC(=O)c1[nH]c2c(c1C)C(=O)CC(c1ccc(N(C)C)cc1)C2 (centres undefined),-3.7%
2,S=c1[nH]nc(Nc2ccccc2)s1,12%
3,O=C(Nc1ccc(CSc2ccccc2)cc1)c1ccc(CN2CCOCC2)cc1,72.7% (active)
4,CCCOC(=O)c1[nH]c2c(c1C)C(=O)CC(c1cc(OC)c(OC)c(OC)c1)C2 (centres undefined),47.1% (active)
5,COc1ccc(Nc2nc(-c3ccccc3)cs2)cc1,-10.2%
6,O=C(N/N=C/c1ccccc1O)/C(=C/c1ccccc1)CCO,3.8%
7,N/C(=N\OC(=O)c1ccc2c(c1)OCO2)c1ccc(Br)cc1,9.8%
8,O=c1cc(O)c(-c2cccc(C(F)(F)F)c2)c(Cl)[nH]1,5.9%
9,Cc1cccc(CSc2nnc(Cn3c(=O)sc4ccccc43)n2C)c1,5%
10,Cn1c(-c2ccc(C(=O)c3ccccc3)s2)nc2ccccc21,49.1% (active)
11,COC(=O)Cn1cc(/C=C/[N+](=O)[O-])c2ccccc21,-0.7%
12,c1ccc(-n2ncc3c(N4CCCC4)ncnc32)cc1,46.7% (active)
13,COc1ccc(NC(=O)CSc2nc(C)cs2)cc1,10.5%
14,COC(=O)Cc1ccc(NC(=S)NCc2ccco2)cc1,2.5%
15,O=c1c2ccccc2nc2n1C(CSCc1cccc(C(F)(F)F)c1)CS2 (centres undefined),49.3% (active)
16,O=C(c1ccc(F)cc1)c1cn(Cc2ccc(F)cc2)c2cc3c(cc2c1=O)OCCO3,4.1%
17,CCN1/C(=C\c2ccc3ccccc3[n+]2CC)Sc2cc(C)ccc21,84.8% (active)
18,COc1cc(SC)ccc1C(=O)NCCOc1ccccc1Cl,-8.5%
19,COc1ccc(C(=O)Nc2ccc(S(=O)(=O)NC(C)C)cc2)cc1,-0.4%
20,Cc1ccc(-c2csc(NC(=O)c3cccs3)n2)cc1,12.6%
21,CC(=O)Nc1ccc(NC(=O)COc2ccc(S(=O)(=O)NC(C)c3ccccc3)cc2)cc1 (centres undefined),16.1%
22,Cc1ccc(-c2cn(S(=O)(=O)c3cccc([N+](=O)[O-])c3)nc2N)cc1,12.3%

row,Structure (SMILES),inhibition
1,c1coc(CNc2ncnc3ccccc23)c1,61.2% (active)
2,O=C(CN1C(=O)c2ccccc2S1(=O)=O)N1CCc2ccccc21,89.1% (active)
3,OCCCC1CCCCN1Cc1nc(Cc2ccccc2Cl)no1 (centres undefined),4.3%
4,Cn1c(N)c(C(=O)COC(=O)/C=C/c2ccc(OC(F)F)cc2)c(=O)n(C)c1=O,26.3%
5,COc1ccc(OCc2cccc(C(=O)N3CCCC3)c2)cc1,29%
6,CCN(CC)c1ccc(/C=N/Nc2nc(C)cc(=O)[nH]2)cc1,46.4% (active)
7,O=C(CC(=O)Nc1ccc(Cl)c(Cl)c1)N/N=C/c1ccc(O)cc1,-5%
8,CCC(=O)OCCNc1nc(-c2ccccc2)nc2ccccc12,1.5%
9,Cc1cc(=O)oc(C)c1C(=O)N1CCCCC1,6.3%
10,CN1c2ccccc2-c2nc3ccccc3n2C1c1ccco1 (centres undefined),14%
11,NC(=O)COC(=O)/C=C/c1ccc2ccccc2n1,-0.2%
12,Cn1c(CNC(=O)C(C)(C)C)nc2ccccc21,15.4%
13,CN(c1nc2ccccc2n2c(-c3ccco3)nnc12)S(=O)(=O)c1ccccc1,4.1%
14,COc1cccc(C(=O)Nc2cccnc2)c1OC,2.9%
15,CCCCC(O)(CCCC)C(=O)NN(C(=O)CCl)c1ccccc1,2.7%
16,CC(C)(C)C1CCC(OC(=O)CCC(=O)Nc2ccccc2)CC1 (centres undefined),5.2%
17,CC(Sc1nncn1C)C(=O)Nc1cc(C(F)(F)F)ccc1N1CCOCC1 (centres undefined),0.4%
18,COc1cc2c(cc1O)[C@H](Cc1ccc(Oc3cc(C[C@@H]4NCCc5cc(OC)c(O)cc54)ccc3O)cc1)NCC2,-0.3%
19,OCCn1c(-c2ccccc2)csc1=Nc1ccccc1,46.5% (active)
20,Cc1cccc(C(=O)OC(C)CN2CCN(C)CC2)c1 (centres undefined),6.7%
21,c1ccc(Cc2cc[n+](Cc3ccccc3)cc2)cc1,10.2%
22,CN(CC(=O)Nc1cccc(F)c1)CC(=O)Nc1cccc([N+](=O)[O-])c1,-4.2%

row,Structure (SMILES),inhibition
1,CC(=O)NC(=S)NNC(=O)c1ccc(Br)cc1,-0.5%
2,CCN(/N=C/c1ccc(N(C)C)cc1)c1nc2ccccc2[nH]1,1.9%
3,O=C(NCc1cccnc1)c1nc(-c2cccs2)no1,1.9%
4,Oc1ccccc1C=NC1CCCCC1N=Cc1ccccc1O (centres undefined),5.7%
5,Cc1ccccc1CN(c1ccc(C(=O)NCC2CCCO2)cc1)S(C)(=O)=O (centres undefined),1%
6,Cc1ccc(-c2csc(NC(=O)c3cnccn3)n2)cc1C,15.5%
7,O=C(Nc1nc(-c2ccc3c(c2)OCO3)cs1)c1ccncc1,64.6% (active)
8,Cn1cnnc1Sc1ccc(CN2CCN(C3CCCC3)C(CCO)C2)o1 (centres undefined),-6.5%
9,COc1ccc(C(=O)Nc2ccc(CN3CCOCC3)cc2)cc1,-2.1%
10,N#Cc1nc(Cc2ccccc2)oc1NCCc1ccccc1,-13.4%
11,CCN(CC)C(=O)c1ccc(O)c(OC)c1,-3%
12,c1ccc(-c2cc(N3CCCCC3)c3ccccc3n2)cc1,9.3%
13,Cc1nc2ccccc2cc1O,-75.4%
14,Fc1ccc2[nH]c3c(N4CCSCC4)ncnc3c2c1,22.8%
15,CC(C)(CNC(=O)c1ccc(Cl)c(S(=O)(=O)N2CCc3ccccc3C2)c1)N1CCOCC1,49.5% (active)
16,O=C(CCc1ccccc1)Nc1cccc(-c2nnc(-c3ccco3)o2)c1,15.5%
17,COc1cc(C(=O)NCc2ccc(-n3cccc3)cc2)cc(OC)c1OC,6.8%
18,Clc1cccc(-c2nc(NCC3CCCO3)c3ccccc3n2)c1 (centres undefined),15.5%
19,COc1cccc2sc(NNC(=O)c3nc4ccccc4s3)nc12,-23.2%
20,Cn1c(SCC(=O)N2CCCc3ccccc32)nc2ccccc2c1=O,62.3% (active)

# From PubChem BioAssay AID862 (The Scripps Research Institute Molecular Screening Center, 2007)
